The results in this text go back to ChEMBL document CHEMBL3433997, “St. Jude Leishmania screening dataset” (2016).

The first assay deals with Hexose transporter 1 (Plasmodium falciparum) (UniProt O97467). The assay can be described thus: ST_JUDE_LEISH: Cytotoxicity at 2uM final concentration against transgenic Leishmania Mexicana promastigotes LmPfHT that are glucose transport deficient and complemented with the Plasmodium falciparum hexose transporter. Activity is measured by DNA content using SYBR green in vitro. Type of assay: functional.
With `CCN(c1cc(C)nc(Nc2ccc(Cl)cc2)n1)[C@H]1CCN(Cc2ccccc2)C1`, the inhibition came to 7.78%.

On to `CS(=O)(=O)c1cccc(-c2cnc(N)c3cc(-c4ccc(F)cc4)ccc23)c1`, for which the inhibition turned out to be 1.64%.

With `Nc1n[nH]c(-c2ccccc2Nc2ccnc3cc(-c4nccs4)ccc23)n1`, the inhibition was 0.07%.

For the compound `CCn1cnc2c(N3CCCC3=O)cc(C(=O)N[C@@H](Cc3ccccc3)[C@H](O)CNC3CCCCC3)cc21`, the inhibition is 1.91%.

`Cc1cc(NC(=O)NCCN2CCC(NS(=O)(=O)c3ccc(Br)cc3)C2)c2ccccc2n1` (stereo unspecified): the inhibition was 3.86%.

For the compound `COc1ccc(NC(=O)CCNc2cc(C)nc(NCc3cccc(C)c3)n2)cc1`, the inhibition amounted to 0.43%.

`N#Cc1ccc(-c2ccc(C(=O)NCCCCN3CCC(c4ccc5c(c4OCc4ccccn4)CCCC5)CC3)cc2)cc1`: the inhibition is 1.73%.

With `COc1ccc(-c2cccc(NC(=O)c3ccc(C#N)cc3)c2)cc1CN1CCCN(C)CC1`, the inhibition amounted to 2.59%.

Regarding `Nc1nc(N)c2c(ccc3c2ccn3Cc2ccc(OCc3ccccc3)cc2)n1`, the inhibition is -1.46%.

Take `CC(C)(C)c1ccc(Cn2c(=N)n(CC(=O)c3ccc(-c4ccccc4)cc3)c3ccccc32)cc1`: the inhibition was -0.1%.

In the case of `CCc1c(C(=O)NC2CCC(N3CCC(c4ccccc4OC)CC3)CC2)[nH]c2ccc(Br)cc12` (stereo unspecified), the inhibition is -0.12%.

In a further assay the target is Glucose transporter (Leishmania mexicana) (UniProt O61059). The experiment in a line: ST_JUDE_LEISH: Cytotoxicity at 2uM final concentration against transgenic Leishmania Mexicana promastigotes LmGT2 that are glucose transport deficient and complemented with the L. Mexicana glucose transporter 2. Activity is measured by DNA content using SYBR green in vitro. It counts as functional.
As to `Cc1cccc(-c2nn(-c3ccccc3)c3[nH]c(=O)c(CN4CCSCC4)cc23)c1`, the inhibition came out at 1.18%.

Take `N#Cc1ccc(NC(=O)c2ccc(Cc3ccc4c(c3)CCN(C3CCC3)CC4)cn2)cc1`: the inhibition was determined as 10.4%.

In the case of `CC1CN(Cc2ccc(-c3ccc(-c4nc5cc(F)ccc5[nH]4)cc3)cc2)CC(C)O1` (stereo unspecified), the inhibition was determined as 3.77%.

Consider `Cn1c(N)c(N=O)c(=O)[nH]c1=O`, for which the inhibition is 1.58%.

On to `COc1ccc(CCN2CCC(NCc3cccc(N(C)C)c3)CC2)cc1`, for which the inhibition was -1.51%.

Take `Cc1[nH]c(C)c(-c2ccc(-c3ccccc3Cl)nc2)c(=O)c1Br`: the inhibition is -0.05%.

With `COCCNCc1cccc(-c2ccc3nccc(Nc4cc(O)ccc4C)c3c2)c1`, the inhibition amounted to 4.38%.

As to `O=C(NCCCCN1CC=C(c2ccc3c(c2OCc2ccccc2)CCCC3)CC1)c1ccc(-c2ccc(C(F)(F)F)cc2)cc1`, the inhibition was -2.15%.

Take `CN1CCN(CC(=O)Nc2ccc(-c3cccc(-c4nc5cc(C(F)(F)F)ccc5[nH]4)c3)cc2)CC1`: the inhibition is -1.43%.

Turning to `CCc1cc(C(=O)c2cccc(C)c2)c(NC(=O)CN2CCN(C(=O)c3ccco3)CC2)s1`, the inhibition was 2.44%.

In the case of `CC(C)COc1ccc(Cl)cc1Nc1nc(-c2nc3ccccc3[nH]2)cs1`, the inhibition was determined as 1.01%.

In the case of `CCOC(=O)C1=C(C)NC2=C(C(=O)CC(C)(C)C2)C1c1ccc(Cl)cc1` (stereo unspecified), the inhibition was 0.29%.

For `COc1ccc(C2CC(=O)C3=C(C2)NC(C)=C(C(=O)OC2CCCC2)C3c2ccc(O)cc2)cc1OC` (stereo unspecified), the inhibition worked out at 0.39%.

For `Cc1ccc(-c2nc3cc(C(=O)NC4CCC(N5CCCc6ccc(C#N)cc6C5)CC4)ccc3[nH]2)cc1` (stereo unspecified), the inhibition is 5.12%.

For the compound `O=C(/C=C/c1ccc(Cl)c(Cl)c1)N1CCC(CN2CCC(c3c[nH]c4cnccc34)CC2)CC1`, the inhibition came to 4.67%.

Take `COc1cc(-c2cc(-c3ccc(S(C)(=O)=O)cc3)cnc2N)ccc1O`: the inhibition was 9.19%.

Consider `CCn1c(-c2nonc2N)nc2cnc(Oc3cccc(NC(=O)c4ccc(OCCN(C(C)C)C(C)C)cc4)c3)cc21`, for which the inhibition came to 5.45%.

Regarding `O=C(Nc1cccc(CN2CCN(C(=O)c3cccc(Cl)c3)CC2)c1)c1ccco1`, the inhibition is 3.82%.

On to `CC1(C)N=C(N)N=C(N)N1OCCCOc1cc(Cl)c(Cl)cc1Cl`, for which the inhibition was 2.71%.

As for `CCN(CC)CCN(Cc1ccc(-c2ccc(C(F)(F)F)cc2)cc1)C(=O)Cn1c(CCc2cccc(F)c2F)nc(=O)c2cc(C)ccc21`, the inhibition was determined as 7.16%.

Consider `CCN(CCCN1CCCCC1)c1cc(C)nc(Nc2ccc(C(F)(F)F)cc2)n1`, for which the inhibition is 3.9%.

With `NCC1CCCN1Cc1cccc(-c2ccc(-c3nc4cc(C(F)(F)F)ccc4[nH]3)cc2)c1` (stereo unspecified), the inhibition is -0.43%.

For the compound `Cc1cc(C(=O)CN2C(=O)NC(C)(c3ccc4ccccc4c3)C2=O)c(C)n1Cc1ccco1` (stereo unspecified), the inhibition is -4.18%.

In the case of `Cc1cccc2nc(-c3ccc(-c4cccc(CN5CCC(CCN6CCCCC6)CC5)c4)s3)[nH]c12`, the inhibition is -3.24%.

`COc1cc(C(=O)N2CCOC(CCN3CCc4c(c5ccccc5n4C)C3)(c3ccc(Cl)c(Cl)c3)C2)cc(OC)c1OC` (stereo unspecified): the inhibition is -1.26%.

Regarding `COc1cc(C2Nc3ccc4ccccc4c3C3=C2C(=O)CC(C)(C)C3)ccc1Oc1ccc([N+](=O)[O-])cc1C#N` (stereo unspecified), the inhibition is -0.66%.

Turning to `COc1ccc2nccc(N3CCC(CCNCc4cc5c(cn4)OCCO5)CC3)c2c1`, the inhibition amounted to 4.48%.

With `COc1nc(NCC(C)C)nc(Oc2ccc(=O)n(Cc3ccccc3)n2)n1`, the inhibition is 3.48%.

For `O=C(Nc1cccc(F)c1)N1CCC(CN2CCOC(c3ccccc3)(c3ccccc3)C2)CC1`, the inhibition amounted to 5%.

Turning to `CCN(c1cc(C)nc(Nc2ccc(Cl)cc2)n1)[C@H]1CCN(Cc2ccccc2)C1`, the inhibition came to 6.41%.

As for `CS(=O)(=O)c1cccc(-c2cnc(N)c3cc(-c4ccc(F)cc4)ccc23)c1`, the inhibition is 1.35%.

For the compound `Nc1n[nH]c(-c2ccccc2Nc2ccnc3cc(-c4nccs4)ccc23)n1`, the inhibition was -0.15%.

Regarding `CCn1cnc2c(N3CCCC3=O)cc(C(=O)N[C@@H](Cc3ccccc3)[C@H](O)CNC3CCCCC3)cc21`, the inhibition came out at 2.63%.

For `Cc1cc(NC(=O)NCCN2CCC(NS(=O)(=O)c3ccc(Br)cc3)C2)c2ccccc2n1` (stereo unspecified), the inhibition came to 3.49%.

`COc1ccc(NC(=O)CCNc2cc(C)nc(NCc3cccc(C)c3)n2)cc1`: the inhibition was -1.14%.

As to `N#Cc1ccc(-c2ccc(C(=O)NCCCCN3CCC(c4ccc5c(c4OCc4ccccn4)CCCC5)CC3)cc2)cc1`, the inhibition turned out to be 0.17%.

For `COc1ccc(-c2cccc(NC(=O)c3ccc(C#N)cc3)c2)cc1CN1CCCN(C)CC1`, the inhibition amounted to 0.9%.

With `Nc1nc(N)c2c(ccc3c2ccn3Cc2ccc(OCc3ccccc3)cc2)n1`, the inhibition is -0.6%.

Take `CC(C)(C)c1ccc(Cn2c(=N)n(CC(=O)c3ccc(-c4ccccc4)cc3)c3ccccc32)cc1`: the inhibition was -0.07%.

For `CCc1c(C(=O)NC2CCC(N3CCC(c4ccccc4OC)CC3)CC2)[nH]c2ccc(Br)cc12` (stereo unspecified), the inhibition is -0.91%.
